Compounds with a hit are over-represented: about 4.1% of the library has one in this group of screens.
DAX1 inh-1 – DAX1 (NR0B1) inhibition, primary screen; HEK293T StAR-luciferase reporter, SF-1/DAX-1 repression relief; inhibition, % at 6.8 µM; hit rate 1.1% among 370,000;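 active = inhibition above the mean over all tested compounds plus 3 SD, cut at about 3.6% in these data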;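 note: 0% = DAX-1 cells with DMSO and 100% = cells lacking DAX-1 with DMSO; higher inhibition means more luminescence from relief of DAX-1 repression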
DAX1 inh-2 – inhibits human nuclear receptor DAX1 | P51843 | HEK293 Gal4-DAX1 luciferase reporter, luminescence | inhibition, % at 6.75 µM | hit rate 0.99% among 340,000;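 active = inhibition above the mean over all tested compounds plus 3 SD, cut at about 4.2% in these data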;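 note: 0% = DAX1-transfected cells with DMSO and 100% = empty-vector control cells with DMSO; inhibition shows as a rise in luminescence from relieved DAX1 repression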
Target sequence (P51843 207-470 limits assumed): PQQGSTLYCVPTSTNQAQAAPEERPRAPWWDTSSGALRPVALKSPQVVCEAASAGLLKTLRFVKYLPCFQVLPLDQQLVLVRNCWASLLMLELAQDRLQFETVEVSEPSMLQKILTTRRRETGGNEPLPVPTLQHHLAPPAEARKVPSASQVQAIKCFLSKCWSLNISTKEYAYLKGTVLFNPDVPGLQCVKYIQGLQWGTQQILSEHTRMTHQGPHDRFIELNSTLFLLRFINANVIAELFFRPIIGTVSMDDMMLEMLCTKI
hcDAF12 agonist – H. contortus DAF-12 activation, primary screen; hit rate 1.4% among 370,000; activation, % at 6.8 µM; AID 652067; HEK293 hcDAF-12 lit1-tk-luc reporter, luminescence; 0% DMSO, 100% Δ7-dafachronic acid;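 active = activation above the mean of all tested compounds plus 3 SD, cut at about 5.5% in these data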;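 note: 100% = response to 3 µM Δ7-dafachronic acid high control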
hgDAF12 agonist – hgDAF-12 agonism, primary luciferase screen | hit rate 1.8% among 370,000 | HEK293 GAL4-hgDAF12 UAS-luciferase reporter, agonist luminescence; normalized to butyrate control | activation, % at 6.8 µM;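 active = activation above a cutoff set at the mean of all screened compounds plus 3 SD, cut at about 10% in these data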;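 note: 0% = DMSO wells and 100% = sodium butyrate wells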
ssDAF12 agonist – S. stercoralis DAF-12 activation, primary screen | HEK293 ssDAF-12/GRIP1 lit1-tk-luc reporter, luminescence; % of 3 µM dafachronic acid response | activation, % at 6.8 µM | hit rate 1% among 370,000;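 active = activation above the mean over all tested compounds plus 3 SD, cut at about 0.9% in these data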;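 note: 0% = DMSO-only wells and 100% = 3 µM delta7-dafachronic acid wells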
Starred values were filed as active, the others as inactive; nt = no result shown; ! = not active in a repeat.

SMILES | DAX1 inh-1 | DAX1 inh-2 | hcDAF12 agonist | hgDAF12 agonist | ssDAF12 agonist
O=C(Nc1nonc1-c1ccc(F)cc1)c1ccco1 | -0.1 | 1.5 | -0.5 | -2.0 | -0.3
COc1ccc(CNC(=O)C(C)OC(=O)CO/N=C(\C)c2ccc3c(c2)OCO3)cc1 (centres undefined) | 1.0 | -0.2 | -0.9 | -1.9 | -0.6
COc1ccc(-c2nnc(SCC(=O)c3ccc(C)o3)o2)cc1 | -0.1 | 0.8 | 0.1 | -0.3 | -1.0
COC(=O)c1ccc(NC(=O)c2ccccc2C(=O)Nc2ccc(C(=O)OC)cc2)cc1 | -0.2 | 1.9 | -2.5 | -1.1 | -2.0
Cc1ccc(CSc2nc3ncccc3[nH]2)cc1 | 1.8 | -1.4 | 3.2 | 12.9* | -0.6
NC(COCc1ccccc1)c1csc(NC(=O)Nc2cccc(C(F)(F)F)c2)n1 (centres undefined) | -0.6 | nt | -1.2 | -3.0 | -1.4
CCOc1ccc(OCC)c(NC(=O)c2ccc(CNc3c(N4CCCC4)c(=O)c3=O)cc2)c1 | 0.0 | 6.3* | -1.8 | -2.5 | -1.2
C[C@@H]1CN([C@H](C)CO)C(=O)CCCn2nncc2CO[C@H]1CN(C)Cc1cccc(C(=O)O)c1 | 1.6 | -0.9 | 0.1 | -0.4 | -0.6
COc1cccc(CNC(=O)C2CCCN(c3ncccn3)C2)c1OC (centres undefined) | -0.6 | nt | 3.1 | 0.5 | -1.7
Cc1ccccc1C(=O)NCC(=O)N1CCN(C/C=C/c2ccccc2)CC1 | -1.2 | -0.5 | -1.0 | -0.1 | -0.8
COC(/C=C/Nc1ccc(C)cc1)=C(C#N)C#N | 0.3 | -0.4 | 5.6* | -0.5 | 0.2
O=C(/C=C/c1cccs1)c1ccc(N2CCOCC2)cc1 | 0.8 | 2.7 | 2.5 | 11.3* | -0.4
Clc1ccc(/C=N/NC(=Nc2ccccc2)c2ccccn2)c(Cl)c1 | 3.2 | 3.1 | 5.6 | 12.1* | -0.1
COc1ccc(-c2cc(OC)c3ccccc3n2)cc1 | 0.3 | 1.6 | 3.9 | 1.4 | -0.8
CC(=O)N/C(=C\c1ccccc1)C(=O)OCC(=O)NC1CCCC1 | 0.4 | 1.1 | 6.4* | 1.5 | -0.3
CC(=O)Nc1sc2c(c1-c1nc3ccccc3s1)CCN(C(C)=O)C2 | nt | nt | 6.2* | 6.9 | 0.2
O=C(Nc1ccc2oc(=O)ccc2c1)c1cc2ccccc2o1 | -0.4 | 2.2 | 4.0 | 5.7 | -0.5
CCOn1c(=O)c(-c2cccs2)[n+]([O-])c2ccccc21 | -0.9 | 5.2* | 0.9 | 0.1 | -1.1
O=C(COc1ccccc1F)N/N=C1\CCCc2ccccc21 | 2.3 | 1.0 | 5.8* | 10.4 | -0.1
CC1(C)Cc2nc3sc(C(=O)NCCO)c(N)c3cc2CO1 | 0.3 | 1.8 | 0.8 | 5.3 | -0.6
O=C(CSc1nc(=O)n2ccccc2n1)Nc1cccc2ccccc12 | 0.8 | 0.5 | 1.7 | 1.6 | 1.0*
COCCNS(=O)(=O)c1ccc(C2CNC(=O)C2)cc1 (centres undefined) | 1.2 | 5.2* | 0.2 | 2.1 | -1.5
CC(C)C[C@@H]1COc2cccc(N3CCCC3)c2S(=O)(=O)N1C | -1.2 | nt | -1.9 | -4.0 | -1.7
S=C(N/N=C/c1ccccc1Cl)Nc1ccccc1 | 1.1 | 4.4* | 3.1 | 11.3* | 0.7
CCn1c(NCc2cccs2)nc2ccccc21 | -0.5 | 0.7 | -0.7 | -0.1 | -1.1
SMILES | DAX1 inh-1 | DAX1 inh-2 | hcDAF12 agonist | hgDAF12 agonist | ssDAF12 agonist
c1ccc(-c2nc(-c3ccccn3)no2)cc1 | 3.4 | -3.5 | 6.4* | 3.5 | -0.8
O=C(COC(=O)/C=C/c1cccs1)Nc1nc(-c2ccccc2)cs1 | -0.6 | 0.5 | 5.8* | 6.8 | 0.2
COc1ccc(-c2nnc(-c3cccs3)o2)cc1OC | 2.6 | 1.1 | 1.0 | 12.0* | 0.0
Cc1ccc(C(=O)Nc2nc(C)c(C)s2)o1 | 3.0 | 2.2 | 4.1 | 12.9* | -0.6
Cn1c(=O)n(CC(=O)O)c(=O)c2c1nc1n2CCS1 | -0.3 | 6.4*! | -1.4 | -0.9 | -1.1
Cc1ccc(CNC(=O)Cc2csc(Nc3nc(=S)[nH]c4ccccc34)n2)cc1 | 0.5 | nt | 5.1 | 2.5 | -0.1
CC(C)C[C@H]1COc2cc(Br)ccc2S(=O)(=O)N1Cc1cn(Cc2ccc(Br)cc2)nn1 | -0.2 | nt | -0.5 | 0.2 | -1.7
COc1cc(SC)ccc1C(=O)OCC(=O)NCC(C)C | 0.6 | 4.3* | -0.3 | 1.2 | -0.9
O=C(N/N=C/c1cn(-c2ccccc2)nc1-c1ccc2c(c1)OCCO2)c1ccncc1 | 1.5 | 0.1 | -0.7 | 10.5* | -0.7
C[C@@H]1CN([C@H](C)CO)C(=O)c2cc(Br)cnc2O[C@H]1CN(C)Cc1cccnc1 | -0.6 | 0.9 | -0.5 | -0.1 | -0.9
CCCCNC(=O)c1ccc(CS(=O)(=O)c2cccc(C(F)(F)F)c2)o1 | -1.1 | 1.7 | -0.1 | -1.2 | -1.6
O=C(COC(=O)c1ccccc1OC(F)F)Nc1ccc2[nH]c(=O)[nH]c2c1 | 0.0 | -0.5 | -1.0 | 2.4 | -0.7
O=C(CNC(=O)c1cccc(S(=O)(=O)N2CCc3ccccc32)c1)Nc1ccccc1Br | -0.8 | -2.1 | -2.1 | -7.1 | 1.2*
CCOC(=O)C(C)On1c(-c2ccccc2)nc2ccc([N+](=O)[O-])cc21 (centres undefined) | 1.2 | 3.6 | 0.5 | 11.5* | -0.6
O=C(c1cc(-c2cccc(O)c2)on1)N1CCCCCC1 | 2.1 | 3.1 | 3.7 | 8.9 | 0.6
CC(Oc1ccccc1)C(=O)N=Nc1c(O)[nH]c2ccc(Br)cc12 (centres undefined) | -0.3 | -0.7 | 1.1 | -3.6 | 2.2*
CCc1ccc(OCC(=O)N2CCc3ccccc32)cc1 | 1.4 | 1.2 | 4.3 | 11.9* | -0.1
Cc1ccc(C2c3[nH]c4ccccc4c3C[C@H]3C(=O)N(c4ccccc4C(=O)NCCCN4CCOCC4)C(=O)N23)cc1 (some centres undefined) | -0.8 | 0.3 | 2.0 | 0.7 | -1.2
COc1ccccc1Cc1c(-c2ccccc2)nc2ccc(Cl)cn12 | 2.9 | nt | 3.1 | 6.1 | 1.5*
O=C(CSc1n[nH]c(=O)n1C1CC1)c1ccc(F)cc1 | 0.0 | nt | 3.0 | -1.7 | -1.0
Cc1nc2ccc(C(=O)Nc3ccc(N(C)C)cc3)cc2s1 | 0.0 | -3.1 | -4.4 | -5.9 | -1.9
COc1ccc(C(=O)COc2ccc(C)cc2NC(C)=O)cc1 | 2.3 | nt | 2.2 | 10.5* | -0.5
O=C(CCN1C(=O)/C(=C\c2ccccc2F)SC1=S)Nc1ccc(C(=O)O)c(O)c1 | 3.9* | 1.7 | 0.3 | 0.6 | -0.6
COc1ccc(NC(=O)C2(C)Cc3c(-c4ccc5c(c4)OCO5)ccnc3O2)cc1OC (centres undefined) | -1.6 | nt | 0.2 | -2.5 | -0.8
CC(=O)NCCc1ccc(C(=O)CSc2nnc(C3CC3)n2C2CC2)cc1 | 4.5* | 0.7 | 3.2 | 1.8 | -0.8
COc1ccc(CNC(=O)c2ccc(Cl)c(NC3=NC4CS(=O)(=O)CC4S3)c2)cc1 (centres undefined) | -1.0 | -0.7 | -1.0 | 10.5* | -1.1

Screening data as filed in PubChem BioAssay.
